Test results as given in PubChem BioAssay.
Values joined by “and” are separate entries in the source; they are usually repeats but may differ in a detail not shown here. Identical values can stand only once. Records with an inconclusive call do not appear. Where a structure was tested more than once in an assay, its records may differ in their call. Active and inactive are the calls of the source. Unless noted, the rule behind the calls is not given here.

How the values were obtained:
[1] = yeast TOR pathway RPL19A-GFP modulators, primary screen, cell-based, S. cerevisiae, multiplex flow cytometry (AID 1862; in the data active = percent of DMSO control GFP below about 86%;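 note: lower values mimic rapamycin by blocking the RPL19A rise seen in DMSO cells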); conditions: S. cerevisiae RPL19A-GFP strain, flow cytometry fluorescence, 3 h; at 10 µM; stronger effect = lower value
[2] = modulators of MEP2-GFP levels in yeast, primary screen, S. cerevisiae, multiplex flow cytometry (AID 1867;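 active = GFP response, as percent of the DMSO control, above the screen-wide mean plus 3 SD, about 139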;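 note: median GFP channel fluorescence of barcode-gated MEP2-GFP cells measured by flow cytometry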); conditions: S. cerevisiae MEP2-GFP strain, 3 h, at 10 µM, stronger effect = higher value
[3] = modulators of CIT2-GFP expression in yeast, primary screen, S. cerevisiae, GFP fusion, multiplex flow cytometry (AID 1870;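 active = percent response above a set limit, the screen-wide mean plus 3 SD, cut at about 130% in these data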;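 note: barcoded CIT2-GFP strain pooled with four other GFP strains with rapamycin as positive control; median GFP fluorescence per well over plate mean of DMSO wells so 100% = DMSO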); conditions: 3 h, at 10 µM, stronger effect = higher value
[4] = modulators of LAP4-GFP expression in yeast, primary screen, S. cerevisiae, multiplex flow cytometry (AID 1873;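 active = GFP signal, as percent of the solvent control, above the screen mean plus 3 SD, about 149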); conditions: 3 h, at 10 µM, stronger effect = higher value
[5] = modulators of AGP1-GFP expression in yeast TOR pathway, primary screen, cell-based, multiplex flow cytometry, S. cerevisiae (AID 1887;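 active = GFP signal above the screen-wide mean plus 3 SD, that is over about 124.5% of the solvent control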;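 note: AGP1-GFP fusion strain of S. cerevisiae within a five-strain barcoded multiplex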); conditions: 3 h, at 10 µM, stronger effect = higher value
[6] = inhibitors of CD8+ T cell-vesicle binding, pilot screen, LFA-1/ICAM-1 modulator project, MLPCN validation set, flow cytometry (AID 2523;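 active = response below a set limit, under 55% cells CD8-positive and vesicle-bound, and CD8 cells' 90th-percentile brightness under 279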;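 for vesicle binding response: mean PE anti-B7-1 fluorescence of CD8+ cells relative to row control; 100% = QL9-loaded vesicles with DMSO vehicle in the same plate row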); conditions: 2C mouse CD8+ T cells, at 7 µM, stronger effect = lower value; double positive events: measured here: CD8+/vesicle+ event percentage
[7] = biological target: Integrin beta-1 (Homo sapiens) + Integrin alpha-4 (Homo sapiens) (UniProt P13612+P05556); assay: inhibition of HUTS-21 binding to VLA-4, pilot screen, VLA-4 allosteric modulator project, U937 cells, HUTS-21 mAb, flow cytometry, validation set (AID 2674;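 active = inhibition above 50%, about 3 SD of the validation set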;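 note: antibody binding induced by the VLA-4 ligand LDV present at three times its Kd; 0% = LDV ligand with antibody and no compound and 100% = antibody without LDV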); conditions: HUTS-21 LIBS mAb binding, at 6.7 µM, stronger effect = higher value
[8] = superoxide lowering in aged yeast cells, pilot screen, validation compound set (AID 2706;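 active = superoxide response below 65% of plate, a cut near 3 SD across the whole screen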;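 note: yeast exposed to compound for one week at 30 degrees C before staining; 100% = mean of all compound wells on the same plate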); conditions: S. cerevisiae aging, superoxide DHE fluorescence; at 10 µM; stronger effect = lower value
[9] = biological target: Beta-adrenergic receptor kinase 1 (Homo sapiens) (UniProt P25098); assay: GRK2 binders displacing RNA aptamer, biochemical, validation, human GRK2, bead flow cytometry (AID 488806;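 active = aptamer binding inhibition above 30%, about 3 SD of noise from non-fluorescent compounds; inactive = inhibition at or below 30%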); conditions: bead-bound GRK2, FAM-aptamer displacement, at 10 µM, stronger effect = higher value
Beta-adrenergic receptor kinase 1 (Homo sapiens), sequence (P25098 whole entry, looked up): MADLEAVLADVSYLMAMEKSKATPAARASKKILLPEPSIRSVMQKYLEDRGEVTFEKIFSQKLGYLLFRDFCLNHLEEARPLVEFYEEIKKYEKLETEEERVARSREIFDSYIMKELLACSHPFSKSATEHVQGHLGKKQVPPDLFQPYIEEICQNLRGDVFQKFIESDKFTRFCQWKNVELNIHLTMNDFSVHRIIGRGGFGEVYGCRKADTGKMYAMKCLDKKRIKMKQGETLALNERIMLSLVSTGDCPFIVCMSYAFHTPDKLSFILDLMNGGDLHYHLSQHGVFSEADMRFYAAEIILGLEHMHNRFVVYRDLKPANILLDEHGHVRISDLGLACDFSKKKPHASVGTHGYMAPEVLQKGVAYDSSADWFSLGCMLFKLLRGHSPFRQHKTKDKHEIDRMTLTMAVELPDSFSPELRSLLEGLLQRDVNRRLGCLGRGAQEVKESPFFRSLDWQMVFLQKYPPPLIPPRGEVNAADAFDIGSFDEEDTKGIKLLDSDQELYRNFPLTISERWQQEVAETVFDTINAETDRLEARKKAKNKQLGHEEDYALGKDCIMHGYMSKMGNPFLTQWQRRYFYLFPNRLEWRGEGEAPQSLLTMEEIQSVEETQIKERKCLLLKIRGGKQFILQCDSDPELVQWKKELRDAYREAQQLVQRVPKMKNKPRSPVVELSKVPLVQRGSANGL

[10] = biological target: Beta-2 adrenergic receptor (Homo sapiens) (UniProt P07550); assay: beta2AR agonists driving receptor internalization, pilot screen, cell-based, FAP fluorogen, flow cytometry, validation set (AID 504459;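 active = percent response above 42, roughly 3 SD of non-fluorescent test compounds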;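 note: agonist-driven loss of surface beta2AR via internalization measured by FAP dye flow cytometry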); conditions: Am2.2-beta2AR cells, FAP surface receptor flow cytometry; at 10 µM; stronger effect = higher value
Beta-2 adrenergic receptor (Homo sapiens), sequence (P07550 whole entry, looked up): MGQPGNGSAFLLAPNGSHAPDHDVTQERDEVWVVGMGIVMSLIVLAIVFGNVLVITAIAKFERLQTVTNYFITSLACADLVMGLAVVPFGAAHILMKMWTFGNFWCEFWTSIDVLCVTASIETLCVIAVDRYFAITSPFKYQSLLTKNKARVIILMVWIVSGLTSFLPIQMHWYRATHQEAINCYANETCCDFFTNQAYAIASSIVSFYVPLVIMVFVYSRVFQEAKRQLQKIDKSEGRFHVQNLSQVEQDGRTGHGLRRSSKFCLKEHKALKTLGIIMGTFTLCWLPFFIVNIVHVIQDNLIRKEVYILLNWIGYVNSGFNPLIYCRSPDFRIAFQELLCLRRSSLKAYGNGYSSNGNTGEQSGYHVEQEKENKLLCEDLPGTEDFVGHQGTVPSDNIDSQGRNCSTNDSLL

[11] = biological target: AP-2 complex subunit beta (Homo sapiens) (UniProt P63010); assay: inhibitors of arrestin peptide binding to AP2, pilot screen, biochemical, validation set, GST-AP2 beads, flow cytometry (AID 504541;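 active = inhibition above 54%, about 3 SD of non-fluorescent compounds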;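 note: AP2 carries R879A mutation and is captured from E. coli lysate; bead-bound FITC arrestin peptide fluorescence measuring arrestin peptide binding to AP2; 0% = DMSO wells and 100% = excess unlabeled arrestin peptide control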); conditions: FITC arrestin peptide, at 10 µM, stronger effect = higher value
AP-2 complex subunit beta (Homo sapiens), sequence (P63010 whole entry, looked up, one chain of several): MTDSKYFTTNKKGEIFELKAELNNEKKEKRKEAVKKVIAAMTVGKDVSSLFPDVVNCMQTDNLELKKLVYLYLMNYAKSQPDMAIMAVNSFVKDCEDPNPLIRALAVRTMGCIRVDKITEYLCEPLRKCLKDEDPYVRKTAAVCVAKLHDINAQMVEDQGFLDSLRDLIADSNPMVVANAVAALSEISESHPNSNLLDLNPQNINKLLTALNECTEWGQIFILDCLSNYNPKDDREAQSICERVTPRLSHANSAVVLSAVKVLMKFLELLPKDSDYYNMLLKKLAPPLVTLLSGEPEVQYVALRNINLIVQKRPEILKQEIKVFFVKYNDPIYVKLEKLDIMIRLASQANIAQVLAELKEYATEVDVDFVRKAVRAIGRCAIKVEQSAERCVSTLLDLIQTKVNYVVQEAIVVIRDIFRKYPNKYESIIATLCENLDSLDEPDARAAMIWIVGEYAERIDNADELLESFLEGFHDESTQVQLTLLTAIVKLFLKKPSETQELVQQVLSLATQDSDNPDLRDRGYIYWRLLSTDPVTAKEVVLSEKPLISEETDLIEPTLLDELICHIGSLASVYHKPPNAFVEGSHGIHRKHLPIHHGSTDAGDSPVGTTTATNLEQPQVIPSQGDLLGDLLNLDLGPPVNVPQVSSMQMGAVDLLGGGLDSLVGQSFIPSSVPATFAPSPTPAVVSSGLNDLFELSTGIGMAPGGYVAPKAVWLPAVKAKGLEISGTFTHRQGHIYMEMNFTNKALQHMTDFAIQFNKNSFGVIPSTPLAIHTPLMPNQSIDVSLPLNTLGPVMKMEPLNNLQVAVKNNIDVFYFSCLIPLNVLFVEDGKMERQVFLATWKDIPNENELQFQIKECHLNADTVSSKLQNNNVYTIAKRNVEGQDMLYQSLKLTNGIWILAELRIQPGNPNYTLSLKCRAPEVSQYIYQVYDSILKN

[12] = yeast V-ATPase proton transport modulators, S. cerevisiae, pHLuorin, HTS validation (AID 504600; in the data active = response above about 15%;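 note: plate controls were DMSO for no effect and reference compound for full effect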); conditions: S. cerevisiae pHLuorin cytosolic pH, at 10 µM, stronger effect = higher value
[13] = test system: anti-desmoglein-3 scFv antibody binding to human DSG3; assay: inhibitors of anti-DSG3 scFv binding to DSG3, pilot screen, biochemical, validation compound set, bead-based, flow cytometry (AID 588368;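 active = binding below the plate cutoff, the plate median minus 3 SD, with a reading above zero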;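 note: signal is the median channel fluorescence of bead-bound GFP antibody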); conditions: Protein G beads, DSG3-Fc, scFv-GFP binding, at 10 µM, stronger effect = lower value
[14] = test system: Botulinum neurotoxin type F light chain protease (Clostridium botulinum); assay: Botulinum neurotoxin type F light chain protease inhibition, multiplex microsphere flow cytometry, validation set (AID 588459); conditions: multiplex microsphere protease substrate cleavage assay, at 10 µM, stronger effect = higher value
[15] = biological target: Botulinum neurotoxin type A (Clostridium botulinum) (UniProt P0DPI0); assay: BoNT/A light chain protease inhibitors, biochemical, multiplex microsphere flow cytometry, validation set (AID 588460); conditions: at 10 µM, stronger effect = higher value
Botulinum neurotoxin type A (Clostridium botulinum), sequence (P0DPI0 whole entry, looked up): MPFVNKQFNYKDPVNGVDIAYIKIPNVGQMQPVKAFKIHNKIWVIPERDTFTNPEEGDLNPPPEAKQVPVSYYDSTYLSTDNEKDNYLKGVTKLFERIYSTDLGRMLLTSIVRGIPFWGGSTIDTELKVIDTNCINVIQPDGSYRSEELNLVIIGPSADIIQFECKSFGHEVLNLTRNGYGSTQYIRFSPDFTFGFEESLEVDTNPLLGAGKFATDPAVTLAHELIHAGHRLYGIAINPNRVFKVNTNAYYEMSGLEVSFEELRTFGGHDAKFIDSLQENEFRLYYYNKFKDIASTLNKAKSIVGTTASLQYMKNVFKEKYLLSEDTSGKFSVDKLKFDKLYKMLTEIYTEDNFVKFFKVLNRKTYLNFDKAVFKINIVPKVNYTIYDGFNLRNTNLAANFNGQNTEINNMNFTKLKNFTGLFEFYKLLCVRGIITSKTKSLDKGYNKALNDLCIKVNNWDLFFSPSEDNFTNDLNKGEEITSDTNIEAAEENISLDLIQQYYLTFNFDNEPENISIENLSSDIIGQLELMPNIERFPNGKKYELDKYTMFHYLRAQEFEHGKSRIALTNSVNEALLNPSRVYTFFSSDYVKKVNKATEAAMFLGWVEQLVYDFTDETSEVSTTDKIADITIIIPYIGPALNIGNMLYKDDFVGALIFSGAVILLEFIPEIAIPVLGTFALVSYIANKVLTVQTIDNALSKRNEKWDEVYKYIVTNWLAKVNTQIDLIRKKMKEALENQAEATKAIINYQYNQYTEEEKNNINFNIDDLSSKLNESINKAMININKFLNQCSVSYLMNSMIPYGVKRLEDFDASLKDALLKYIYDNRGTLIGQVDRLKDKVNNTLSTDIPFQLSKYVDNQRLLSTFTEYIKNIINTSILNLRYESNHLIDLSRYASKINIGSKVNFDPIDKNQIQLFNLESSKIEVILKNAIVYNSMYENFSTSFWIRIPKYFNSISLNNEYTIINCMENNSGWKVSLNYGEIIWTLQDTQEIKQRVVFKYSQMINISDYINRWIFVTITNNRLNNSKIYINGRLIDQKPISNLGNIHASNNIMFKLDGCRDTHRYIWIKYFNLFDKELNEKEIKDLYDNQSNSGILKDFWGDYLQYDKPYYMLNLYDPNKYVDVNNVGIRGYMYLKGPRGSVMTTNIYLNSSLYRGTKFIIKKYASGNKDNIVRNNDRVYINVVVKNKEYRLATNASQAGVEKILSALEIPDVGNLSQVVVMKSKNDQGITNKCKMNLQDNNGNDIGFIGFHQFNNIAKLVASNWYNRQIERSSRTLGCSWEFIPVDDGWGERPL

[16] = biological target: Lethal factor (Bacillus anthracis) (UniProt P15917); assay: Lethal factor protease inhibitors, Bacillus anthracis, multiplex microsphere cleavage assay, validation set (AID 588461); conditions: flow cytometry, at 10 µM, stronger effect = higher value
Lethal factor (Bacillus anthracis), sequence (P15917 whole entry, looked up): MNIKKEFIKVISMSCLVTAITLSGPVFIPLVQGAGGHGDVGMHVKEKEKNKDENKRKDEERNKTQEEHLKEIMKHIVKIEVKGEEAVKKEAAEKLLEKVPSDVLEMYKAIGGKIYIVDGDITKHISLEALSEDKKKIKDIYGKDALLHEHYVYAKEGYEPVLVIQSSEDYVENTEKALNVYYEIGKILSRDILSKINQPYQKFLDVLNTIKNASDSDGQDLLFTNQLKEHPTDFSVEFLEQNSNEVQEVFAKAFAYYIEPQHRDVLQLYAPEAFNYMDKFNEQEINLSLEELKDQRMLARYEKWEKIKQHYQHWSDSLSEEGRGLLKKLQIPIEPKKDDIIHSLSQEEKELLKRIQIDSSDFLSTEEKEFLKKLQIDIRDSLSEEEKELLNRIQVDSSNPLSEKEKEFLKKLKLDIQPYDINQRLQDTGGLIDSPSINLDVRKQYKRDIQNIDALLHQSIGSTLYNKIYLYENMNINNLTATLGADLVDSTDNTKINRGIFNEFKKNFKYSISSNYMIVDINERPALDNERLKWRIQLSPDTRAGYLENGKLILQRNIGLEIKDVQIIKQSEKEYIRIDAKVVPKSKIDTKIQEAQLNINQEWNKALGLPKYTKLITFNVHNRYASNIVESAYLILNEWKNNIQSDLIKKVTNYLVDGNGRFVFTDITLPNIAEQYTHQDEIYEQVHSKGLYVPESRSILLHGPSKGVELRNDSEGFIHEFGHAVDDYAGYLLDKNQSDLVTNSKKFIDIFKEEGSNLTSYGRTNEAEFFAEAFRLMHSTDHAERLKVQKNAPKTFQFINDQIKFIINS

[17] = inhibitors of fungal efflux pumps CDR1, CDR2, MDR1, pilot screen, validation compound set, multiplex, phenotypic (AID 588506;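 active = efflux inhibition above 0.42, the validation set average plus 4 SD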;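 note: Nile Red retained in cells so higher fluorescence means more efflux inhibition; 0 = negative control wells and 1 = enniatin B 25 µM full block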); conditions: S. cerevisiae pump-expressing triplex, Nile Red efflux flow cytometry; at 10 µM; stronger effect = higher value
[18] = biological target: ATP-binding cassette sub-family B member 6 (Homo sapiens) (UniProt Q9NP58); assay: ABCB6 transporter inhibitors, pilot screen, K562-ABCB6 cells, flow cytometry, validation set (AID 588550;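 active = inhibition above the screen-wide mean plus 3 SD, about 51%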;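 note: 0% = DMSO wells and 100% = benzethonium chloride 70 µM positive control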); conditions: K562-ABCB6 porphyrin accumulation, 1 h, at 10 µM, stronger effect = higher value
ATP-binding cassette sub-family B member 6 (Homo sapiens), sequence (Q9NP58 whole entry, looked up): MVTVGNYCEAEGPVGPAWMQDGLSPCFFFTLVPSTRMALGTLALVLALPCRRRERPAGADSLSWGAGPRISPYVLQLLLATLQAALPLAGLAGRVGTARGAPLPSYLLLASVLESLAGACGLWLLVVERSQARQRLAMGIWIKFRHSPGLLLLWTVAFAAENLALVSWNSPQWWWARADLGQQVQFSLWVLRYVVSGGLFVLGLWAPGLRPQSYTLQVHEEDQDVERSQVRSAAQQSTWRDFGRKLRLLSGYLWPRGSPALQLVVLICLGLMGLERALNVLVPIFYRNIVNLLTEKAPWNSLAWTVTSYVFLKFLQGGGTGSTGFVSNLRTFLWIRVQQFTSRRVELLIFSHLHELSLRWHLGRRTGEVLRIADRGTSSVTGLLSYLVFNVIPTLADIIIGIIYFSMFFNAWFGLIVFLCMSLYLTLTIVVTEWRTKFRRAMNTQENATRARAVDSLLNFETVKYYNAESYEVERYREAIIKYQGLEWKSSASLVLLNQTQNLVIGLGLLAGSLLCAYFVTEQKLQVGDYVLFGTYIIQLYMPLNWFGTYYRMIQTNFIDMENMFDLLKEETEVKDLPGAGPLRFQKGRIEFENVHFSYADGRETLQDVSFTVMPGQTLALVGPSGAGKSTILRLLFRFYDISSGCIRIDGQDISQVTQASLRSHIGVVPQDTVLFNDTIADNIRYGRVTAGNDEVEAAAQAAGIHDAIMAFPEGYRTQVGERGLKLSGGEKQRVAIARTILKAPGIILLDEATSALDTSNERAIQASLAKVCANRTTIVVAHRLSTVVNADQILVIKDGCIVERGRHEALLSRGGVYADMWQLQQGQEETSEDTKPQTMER

[19] = promoters of myeloid differentiation in arrested cells, primary screen, cell-based, GFP/MAC1 double positive, flow cytometry, validation set (AID 588685;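 active = differentiation response of at least 50%, scaled between solvent and reference control, from cells with both markers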;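 note: compound exposure lasts four days before antibody staining and flow analysis; 0% = DMSO wells and 100% = 5 µM fulvestrant positive control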); conditions: ER-HoxA9 marrow cells, stronger effect = higher value

| Structure (SMILES) | percent of DMSO control GFP [1] | GFP response vs DMSO [2] | percent response of DMSO control [3] | GFP response vs DMSO [4] | GFP response, % of DMSO [5] | double positive events [6] | vesicle binding response [6] | inhibition [7] | superoxide response (% of plate) [8] | aptamer binding inhibition [9] | response [10] | inhibition [11] | response [12] | binding (% of control) [13] | inhibition [14] | inhibition [15] | inhibition [16] | efflux inhibition (fraction of control) [17] | inhibition [18] | differentiation response [19] |
| --- | --- | --- | --- | --- | --- | --- | --- | --- | --- | --- | --- | --- | --- | --- | --- | --- | --- | --- | --- | --- |
| O=S(=O)(c1ccc(F)cc1)N1CCCCC1c1cccnc1 (stereo not given) | 99% (inactive) | 102% (inactive) | 98.3% (inactive) | 112% (inactive) | 113% (inactive) | 62% | 202% (inactive) | -2.82% (inactive) | 99.7% (inactive) | -2% (inactive) | -9.47% (inactive) | -4.49% (inactive) | 2.55% (inactive) | 105% (inactive) | 0.1% (inactive) | 0.8% (inactive) | 3.2% (inactive) | 0.08 (inactive) | 3% (inactive) | -11.9% (inactive) |
| C[N+]1(C)CCc2cc3c(cc2[C@H]1[C@@H]1OC(=O)c2c1ccc1c2OCO1)OCO3 | 105% (inactive) and 102% (inactive) | 102% (inactive) and 108% (inactive) | 104% (inactive) and 93.1% (inactive) | 98% (inactive) and 90.1% (inactive) | 100% (inactive) and 93.4% (inactive) | 60.5% and 65.5% | 128% (inactive) and 1190% (inactive) | 5.61% (inactive) and 11% (inactive) | 93.4% (inactive) and 102% (inactive) | -1% (inactive) and 5% (inactive) | -0.95% (inactive) and -3.71% (inactive) | 55.1% (active) and -7.04% (inactive) | -7.78% (inactive) and 0.91% (inactive) | 101% (inactive) and 97.9% (inactive) | -0.6% (inactive) and -2.3% (inactive) | -1% (inactive) and -0.6% (inactive) | 1% (inactive) and -2.4% (inactive) | 0.115 (inactive) and -0.1 (inactive) | 24% (inactive) and -3% (inactive) | -10.4% (inactive) and 1.22% (inactive) |
| Cc1cc2c(C(C)C)c(O)c(O)c(C=O)c2c(O)c1-c1c(C)cc2c(C(C)C)c(O)c(O)c(C=O)c2c1O | 107% (inactive) | 103% (inactive) | 97% (inactive) | 130% (inactive) | 112% (inactive) | 63.4% | 161% (inactive) | 11.7% (inactive) | 119% (inactive) | 5% (inactive) | -1.41% (inactive) | 14% (inactive) | 1.35% (inactive) | 64.8% (active) | 2.6% (inactive) | 0.9% (inactive) | -7.5% (inactive) | 0.25 (inactive) | -3% (inactive) | 16.7% (inactive) |
| C[N+]1(C)[C@@H]2CC[C@H]1CC(OC(=O)C(CO)c1ccccc1)C2 (stereo not given in full) | 105% (inactive) | 96.3% (inactive) | 105% (inactive) | 113% (inactive) | 110% (inactive) | 64.9% | 7000% (inactive) | -14.1% (inactive) | 91% (inactive) | 1% (inactive) | -8.13% (inactive) | -5.05% (inactive) | 0.35% (inactive) | 98% (inactive) | 3.3% (inactive) | -0.2% (inactive) | -4.9% (inactive) | -0.1 (inactive) | 7% (inactive) | -15.2% (inactive) |
| C[C@]12CCC(=O)C=C1CCC1C2CC[C@@]2(C)C1CC[C@@]2(O)CC#N (stereo not given in full) | 99.8% (inactive) | 105% (inactive) | 101% (inactive) | 90.7% (inactive) | 98% (inactive) | 71.1% | 961% (inactive) | 12% (inactive) | 95.6% (inactive) | 5% (inactive) | -3.28% (inactive) | -0.45% (inactive) | -1.52% (inactive) | 97.9% (inactive) | 3.3% (inactive) | -0.9% (inactive) | -2.6% (inactive) | -0.07 (inactive) | 8% (inactive) | 11% (inactive) |
| Clc1ccc(C2NCCc3[nH]cnc32)cc1 (stereo not given) | 104% (inactive) | 98.3% (inactive) | 101% (inactive) | 92% (inactive) | 104% (inactive) | 60.8% | 244% (inactive) | -1.49% (inactive) | 94.4% (inactive) | -1% (inactive) | -11.3% (inactive) | -2.42% (inactive) | 0.96% (inactive) | 100% (inactive) | 1.1% (inactive) | 0.7% (inactive) | -5.5% (inactive) | -0.1 (inactive) | 1% (inactive) | -5.62% (inactive) |
| COc1ccccc1CN1CCCCC1c1cccnc1 (stereo not given) | 104% (inactive) | 99.3% (inactive) | 106% (inactive) | 97.3% (inactive) | 107% (inactive) | 65.8% | 217% (inactive) | 4.73% (inactive) | 98.9% (inactive) | 6% (inactive) | -6.83% (inactive) | 1.86% (inactive) | -0.89% (inactive) | 97.1% (inactive) | 1.4% (inactive) | -0.8% (inactive) | 4% (inactive) | -0.17 (inactive) | 6% (inactive) | 7.09% (inactive) |
